The term inhibition denotes the relative decrease from the control value, in per cent.

About 2,700 (0.93%) of roughly 290,000 compounds were called active. No rule for the calls is given here. The sample as a whole holds a higher share of actives than the screen did.

The record followed here is PubChem BioAssay AID2012 (Sanford-Burnham Center for Chemical Genomics, 2009).

This assay deals with Eukaryotic translation initiation factor 4H (Homo sapiens) (UniProt Q15056). In words: eIF4H binding inhibition – biochemical, uHTS, fluorescence polarization, translation initiation inhibitor project, primary screen (AID 2012).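 Also: calls also rest on retests at 20 µM and on dose response follow-up.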 The settings on record: eIF4H fluorescence polarization binding assay, stronger effect = higher value. (In general: In fluorescence polarisation assays a small probe gives low polarisation when free and higher when bound to something large.)

As to `CCC(CC)C(=O)N1CCN(c2cccc(C)c2C)CC1`, the inhibition (at 35 µM) was -9.8% (inactive). On the same count and under the same terms, the result for `COc1ccc2[nH]c(=O)c(C3c4cc(OC)c(OC)cc4CCN3C(=O)c3ccco3)cc2c1` (stereo not given) reads -6.8% (inactive).

Turning to `COc1ccc(S(=O)(=O)N2CCOC2CNC(=O)C(=O)NCc2ccc(F)cc2)cc1` (stereo not given), the inhibition (at 35 µM) is -9.2% (inactive). Still for that read-out and setting: the result for `COc1ccc(-c2nnn(CC(=O)N(CCO)C(C(=O)NC3CCCC3)c3ccc(F)cc3)n2)cc1` (stereo not given) reads -0.3% (inactive); that for `Cc1ccc(-c2csc(N(Cc3ccco3)C(=O)c3cccs3)n2)cc1`, -15.6% (inactive). `Cc1ccc(Cc2cnc(N)s2)o1`: the inhibition is 65.8% (active) (at 35 µM) and 93.7% (confirmation average, at 20 µM). As to `S=C(NCc1ccco1)Nc1ccc2c(c1)OCCO2`, the inhibition is -2.7% (active) (at 35 µM) and 51.4% (confirmation average, at 20 µM).

Consider `CN1C(=O)/C(=C/c2ccco2)SC1=Nc1cccc(C(=O)O)c1`, for which the inhibition runs as follows: (at 35 µM) 99% (active); (confirmation average, at 20 µM) 106%.

Turning to `COc1ccccc1C(=O)N/C(=C/c1ccco1)C(=O)Nc1ccc(C(=O)O)cc1`, the inhibition reads like this: (at 35 µM) 59.8% (active); (confirmation average, at 20 µM) 65.3%. Taken in the same sequence, the figures for `Oc1c(Cl)cc(Cl)c(Cl)c1Cc1c(O)c(Cl)cc(Cl)c1Cl` were 51% (active) and 96.3%. Take `CC(C)CC(O)C1CCN(C(=O)CCc2nnc(-c3ccc4c(c3)OCO4)o2)CC1` (stereo not given): the inhibition (at 35 µM) is 11.1% (inactive).

With `O=C(NCc1cccnc1)c1ccccc1NC(=O)c1c(F)cccc1F`, the inhibition (at 35 µM) is -10.7% (inactive). With `COc1ccc(Nc2ncnc3ccc(Br)cc23)c(OC)c1`, the inhibition (at 35 µM) was -9.9% (inactive).

In the case of `CCOc1ccccc1/C=c1\sc2nc(-c3ccco3)nn2c1=O`, the inhibition (at 35 µM) is 81.8% (active). Same read-out and setting: the figure for `CCOc1ccc(S(=O)(=O)Nc2ccc(OC)nc2)cc1` is -8.8% (inactive). On to `NC(=O)c1c(NC(=O)CSc2nnc(-c3ccco3)n2N)sc2c1CCCC2`, for which the inhibition (at 35 µM) is 65.9% (active) and the inhibition (confirmation average, at 20 µM) was 96.5%. On to `O=C(OCc1cc(Cl)ccc1OC(F)F)c1cccnc1`, for which the inhibition by setting is: (at 35 µM) 54.6% (active); (confirmation average, at 20 µM) 83.8%. For `CCOc1ccccc1NC(=O)CCc1nnc2ccc(NCc3ccco3)nn12`, where the note is “at 35 µM”, the inhibition was 13.1% (inactive). Still for that read-out and setting: the figure for `CC1=C(C(=O)Nc2ccccc2)C(c2ccco2)C(C#N)=C(SCC(N)=O)N1` (stereo not given) is 10.9% (inactive); for `O=c1ccn(Cc2ccccc2Cl)cc1` it is -2.8% (inactive). The same measure, in the same setting: the figure for `O=C(CNC(=O)C1COc2ccccc2O1)N/N=C/c1cc(Br)c(O)c(Br)c1` (stereo not given) is 7.4% (inactive).

Take `O=C(N/N=C/c1cc(Cl)cc([N+](=O)[O-])c1O)C(O)(c1ccccc1)c1ccccc1`: the inhibition (at 35 µM) is 1.2% (inactive).

`COC(=O)[C@H](Cc1ccccc1)NC(=O)Nc1ccc(OC)cc1`: the inhibition (at 35 µM) was 2.4% (inactive). As for `CCOC(=O)C1C(c2ccc(O)cc2)NC(=O)NC1(O)C(F)(F)F` (stereo not given), the inhibition (at 35 µM) is -0.5% (inactive). The same measure, in the same setting: the result for `CN(Cc1ccccc1)C(=O)c1ccc(NC2=NC3CS(=O)(=O)CC3S2)cc1` (stereo not given) reads -7.2% (inactive); that for `COc1ccc(C23NCCN2C(=O)c2ccccc23)cc1` (stereo not given), -1.8% (inactive). Still for that read-out and setting: the result for `Cc1ccc(NC2CCCN(C(=O)CCC3(C)CC3)C2)cc1C` (stereo not given) reads -6.4% (inactive).

`COC(=O)c1ccc(C(=O)NC2CC(C)(C)Cc3c2cnn3-c2ccc(F)cc2)nc1` (stereo not given): the inhibition (at 35 µM) is -3.4% (inactive). Same read-out and setting: the figure for `CCOC(=O)C1CCN(Cc2ccc(-c3ccccc3)cc2)CC1` is 3.6% (inactive). Same read-out and setting: the result for `CCOC(=O)c1c(C)[nH]c2c1-c1ccccc1C(=O)C2=O` reads -11% (inactive).

Regarding `COc1ccc(C(=S)Nc2ccccc2)cc1`, the inhibition (at 35 µM) is -0.5% (inactive). Same read-out and setting: the result for `Cc1ccc2nc3c(cc(C(=O)NCCc4ccccc4)c(=N)n3CC3CCCO3)c(=O)n2c1` (stereo not given) reads 94.7% (active); that for `Cc1ccccc1NC(=O)CCNS(=O)(=O)c1ccc2[nH]c(=O)oc2c1`, -5.4% (inactive). The same measure, in the same setting: the result for `Cc1c(-c2cccc(Cl)c2)nc2ccccc2c1C(=O)OCC(=O)N(C)C1CCS(=O)(=O)C1` (stereo not given) reads -7% (inactive); that for `CCOC(=O)C(Cc1ccccc1)NC(=O)CCC(=O)c1ccc(OC)cc1` (stereo not given), -3.3% (inactive). With `COc1ccc(-c2cc(C(=O)N(C)Cc3ccc(OC)c(OC)c3OC)c3ccccc3n2)cc1OC`, the inhibition (at 35 µM) is 10.7% (inactive). Turning to `Cc1nc2c(c(=O)n1Cc1ccco1)c1nc3ccccc3nc1n2Cc1ccccc1`, the inhibition (at 35 µM) was 68.6% (active). Still for that read-out and setting: the result for `Cc1ccc(C(=O)OC2CCCN(C)C2)cc1` (stereo not given) reads -3.9% (inactive); that for `O=C1CC(N2CCN(c3ccc(F)cc3)CC2)C(=O)N1c1ccccc1` (stereo not given), -4% (inactive). For the molecule `O=C1CC(NNc2ccccc2)C(=O)N1c1cccc(Cl)c1` (stereo not given), for the setting “at 35 µM”, the inhibition was -1.9% (inactive).

On to `O=C(NCc1ccccc1Cl)C1CCN(S(=O)(=O)c2cccc3nonc23)CC1`, for which the inhibition (at 35 µM) was 9.7% (inactive). The same measure, in the same setting: the figure for `Cc1ccc(NC(=S)Nc2ccc(F)cc2)cc1` is -11.3% (inactive); for `O=C(OCC1O[C@@H](OC(=O)c2cc(O)c(O)c(O)c2)[C@@H](OC(=O)c2cc(O)c(O)c(O)c2)[C@@H](OC(=O)c2cc(O)c(O)c(O)c2)[C@@H]1OC(=O)c1cc(O)c(O)c(O)c1)c1cc(O)c(O)c(O)c1` (stereo not given in full) it is 92% (active). Turning to `Fc1cc(F)c2nc(N3CCOCC3)sc2c1`, for the setting “at 35 µM”, the inhibition is -7.8% (inactive). The same measure, in the same setting: the figure for `CCCc1ccc(OCCNC(=O)c2ccccc2Br)cc1` is 8.8% (inactive). The same measure, in the same setting: the figure for `Cc1ccc(Nc2nc(C)cc(C)c2C(N)=O)cc1` is 5.6% (inactive); for `Cc1ccc(NC(=O)C(CC(=O)O)C2CCCO2)c(C)c1` (stereo not given) it is -7% (inactive). On the same count and under the same terms, the figure for `CN1CN(C)c2ccc([N+](=O)[O-])c3cccc1c23` is 2.5% (inactive); for `COc1ccc(Cl)cc1NC(=O)CCS(=O)(=O)c1cc2c(cc1C)NC(=O)CO2` it is 3.9% (inactive); for `CCC(C)Cn1c(O)cc2nn(-c3nc4ccccc4s3)c(=O)c-2c1C` (stereo not given) it is 89.6% (active). `COc1cccc(/C=N/NC(=O)CNC(=O)c2ccc(S(=O)(=O)N3CCOCC3)cc2)c1OC`: the inhibition (at 35 µM) was 7.4% (inactive). In the case of `Cc1cc(C)n2nc(SCC(N)=O)nc2n1`, the inhibition (at 35 µM) is -5.6% (active) and the inhibition (confirmation average, at 20 µM) was found to be 113%.

Take `Cc1cc(/C=C2\SC(=Nc3ccc(N4CCOCC4)cc3)N(C)C2=O)c(C)n1-c1cccnc1`: the inhibition (at 35 µM) is 2.5% (inactive). The same measure, in the same setting: the result for `CS(=O)(=O)c1ccc2c(c1)SC1=NC(=O)/C(=C/c3ccco3)C(=N)N12` reads 93.9% (active); that for `NC(=O)c1c(NC(=O)CSc2nc(N)cc(=O)[nH]2)sc2c1CCCC2`, 15.5% (inactive); that for `CCC(Cc1ccccc1)NS(=O)(=O)c1ccc2c(c1)NC(=O)CS2` (stereo not given), -2.9% (inactive). Turning to `COC(=O)[C@@H]1CCCN1C(=O)c1cc(COc2cccc3cccnc23)on1`, the inhibition (at 35 µM) was 4.3% (inactive). As for `COc1cnc(-c2ccccn2)nc1Oc1ccc(C(C)(C)C)cc1`, the inhibition (at 35 µM) is 11.9% (inactive).

Turning to `COCC(C)n1c(C)cc(C(=O)COc2ccc(C)nc2[N+](=O)[O-])c1C` (stereo not given), the inhibition is 70.1% (active) (at 35 µM) and 70.5% (confirmation average, at 20 µM). In the case of `Cc1cccc(-c2nc3ccc(C(=O)NCCN4CCN(C)CC4)cc3nc2-c2cccc(C)c2)c1`, the inhibition (at 35 µM) was -1.5% (inactive). The same measure, in the same setting: the figure for `O=C(N/N=C/c1cccc([N+](=O)[O-])c1)c1ccncc1` is 0.8% (inactive). Take `COc1ccc(CNS(=O)(=O)c2ccc(-c3cnc(C4CC4)o3)cc2)cc1`: the inhibition (at 35 µM) was -9.2% (inactive). Same read-out and setting: the result for `COc1ccccc1N1CCN(S(=O)(=O)c2ccc(Cl)cc2)CC1` reads -8.3% (inactive); that for `Cc1cccc(NS(=O)(=O)c2ccc(C(=O)NCC(C)(C)N3CCOCC3)cc2)c1C`, -0.1% (inactive). `C=CCOc1cccc(C2C(C(=O)c3ccc(C)o3)=C(O)C(=O)N2CCCn2ccnc2)c1` (stereo not given): the inhibition (at 35 µM) was -4.1% (inactive). Same read-out and setting: the figure for `COc1cccc(Nc2ncccc2C(=O)O)c1` is -3.4% (inactive); for `CN(C(=O)COC(=O)c1nc(Cl)ccc1Cl)C1CCS(=O)(=O)C1` (stereo not given) it is 10.5% (inactive); for `COc1ccc(NS(=O)(=O)c2ccc(N3CCN(CCO)CC3)c([N+](=O)[O-])c2)cc1` it is -9.3% (inactive).

Regarding `CCc1ccc(-c2nc(SCC(=O)NC3CCCC3)n[nH]2)cc1`, the inhibition (at 35 µM) was 45.6% (inactive). The same measure, in the same setting: the figure for `COc1ccc(N(CC(=O)Nc2cc(OC)ccc2OC)S(=O)(=O)c2c(C)noc2C)cc1` is -10.2% (inactive); for `O=C(CSc1ncccn1)N1CCCC1` it is -5.6% (inactive). Turning to `O=c1nc(N/N=C/c2ccco2)cn[nH]1`, the inhibition is 76.3% (active) (at 35 µM) and 73.4% (confirmation average, at 20 µM). On to `C=CCn1c(C23CC4CC(CC(C4)C2)C3)n[nH]c1=S`, for which, where the note is “at 35 µM”, the inhibition is -9.9% (inactive). Still for that read-out and setting: the result for `CCC(=O)Nc1ccc(C(=O)NNC(=O)c2ccc(Cl)cc2)cc1` reads 8% (inactive); that for `Cc1ccc(NC(=O)CCN2C(=O)c3ccccc3C2=O)cc1C`, -6.5% (inactive); that for `COc1ccc(S(=O)(=O)NCCCCOc2ccc(Cl)cc2)cc1`, 25.8% (inactive).

In the case of `CCc1ccccc1NC(=O)CN(C)C(=O)COc1ccc(C)nc1[N+](=O)[O-]`, under “at 35 µM”, the inhibition was 1.9% (inactive). On the same count and under the same terms, the figure for `c1ccc(CCC2=NCCn3cccc32)cc1` is 61.9% (active). As for `Cn1cccc1C(=O)N1CCc2ccccc2C1`, where the note is “at 35 µM”, the inhibition is -1.9% (inactive). Turning to `O=C(Nc1ccc(F)cc1)c1ccc(S(=O)(=O)NCc2cccnc2)cc1`, under “at 35 µM”, the inhibition is 10.1% (inactive).

With `CCN(C(=O)COC(=O)c1cc(S(=O)(=O)N2CCc3ccccc32)ccc1OC)C1CCS(=O)(=O)C1` (stereo not given), the inhibition is 3.9% (active) (at 35 µM) and 71.9% (confirmation average, at 20 µM). On to `CC(Cc1ccccc1)C(=O)N(C)Cc1ccccc1` (stereo not given), for which the inhibition (at 35 µM) was -2.7% (inactive). Still for that read-out and setting: the figure for `COc1cccc(S(=O)(=O)NCc2ccc(C(=O)NCc3ccccn3)cc2)c1` is -1% (inactive); for `O=C(CSc1ncn[nH]1)N/N=C/c1ccc(F)cc1` it is -1.2% (inactive). On the same count and under the same terms, the result for `O=[N+]([O-])c1ccccc1/C=N/n1c(COc2ccccc2)n[nH]c1=S` reads -1.1% (inactive). For the molecule `COc1ccc(-c2noc(CNC(=O)C(C)Oc3ccccc3)n2)cc1` (stereo not given), the inhibition (at 35 µM) was -4.8% (inactive). Still for that read-out and setting: the result for `COc1ccccc1OCCCC(=O)Nc1ccc2c(c1)OCCO2` reads -2.5% (inactive); that for `COc1ccc(-c2c(-c3ccc(OC)cc3O)nc(C)nc2C(F)(F)F)cc1`, -5.5% (inactive). Take `CC(NC(=O)COc1ccc(-c2ccccc2)cc1)C1CCCO1` (stereo not given): for the setting “at 35 µM”, the inhibition is -6.9% (inactive). For `Cc1cc(=O)[nH]c(SCc2cc(Cl)ccc2OC(F)F)n1`, the inhibition (at 35 µM) was -16.4% (inactive).

Turning to `O=[N+]([O-])c1ccccc1/C=C/CN1CCCC(CO)C1` (stereo not given), for the setting “at 35 µM”, the inhibition was -4.3% (inactive).

On to `CN1CCN(C(=O)c2ccccc2NC(=O)COc2ccccc2Cl)CC1`, for which, where the note is “at 35 µM”, the inhibition is -9.2% (inactive). For the molecule `CCOc1ccc(NC(=O)c2ccc(NC(=O)C3CCCO3)cc2)cc1` (stereo not given), the inhibition (at 35 µM) is -9.4% (inactive).

Turning to `COCCCn1c2nc3ccccc3nc2c2c(=O)n(Cc3ccc(Cl)cc3)c(C)nc21`, the inhibition (at 35 µM) is -0.3% (inactive).
